# Source: ChEMBL document CHEMBL1157539, “Thousands of chemical starting points for antimalarial lead identification” (Nature, 2010)
# Tested on: HepG2
# Assay: GSK_TCMDC: Percent inhibition of human HepG2 cell line. Test compounds present at 10uM.
# Format: functional
row,Compound,Inhibition
1,CC(CN(C)C)C(=O)Nc1cccc(-c2cccc(-c3nc4ccccc4[nH]3)c2)c1 (stereo not given),42%
2,COc1cc(O)c2c(=O)c(OC)c(-c3cccc(Cl)c3OC3O[C@H](CO)[C@@H](O)[C@H](O)[C@H]3O)oc2c1OC (stereo not given in full),16%
3,CCCOc1cc(OCCC)cc(-c2cc(=O)c3ccccc3[nH]2)c1,33%
4,Cc1ccc(NC(=O)Nc2ccc(Cl)c(C(F)(F)F)c2)cc1-c1ccc(C(=O)NCCN2CCOCC2)cc1,52%
5,C[C@@H](CC1CCCCC1)OC(=O)N(C)[C@H]1CCN(C#N)C1,4%
6,COc1cc(-c2nc(-c3ccc(C(=O)c4ccc(F)cc4)cc3)c(-c3ccccc3)[nH]2)cc(OC)c1O,0%
7,CC[C@]1(C)C[C@@H](NC(=O)NC(=O)c2ccc(OC)cc2)[C@]2(C)[C@H](C)CC[C@]3(CCC(=O)[C@H]32)[C@@H](C)[C@@H]1OC(=O)NC(=O)c1ccc(OC)cc1,10%
8,CC1(C)N=C(N)N=C(N)N1OCc1ccc2c(c1)OCO2,66%
9,CCc1cc(=O)[nH]c(-n2nc(C)cc2NC(=O)CC(c2ccccc2)c2ccccc2)n1,37%
10,Cl.O=C(Nc1cccc2ccccc12)N1CCc2cc3nccc(N4CCN5CCC[C@H]5C4)c3cc21,11%
11,O=C(Nc1ccc2c(c1)CCC2)c1cccc(N2CCN(c3ccncc3)CC2)c1.O=C(O)C(F)(F)F,35%
12,Cc1cccc2nc(-c3cccc(-c4ccc(C(=O)NCc5ccccc5S(C)(=O)=O)cc4)c3)[nH]c12,17%
13,COc1cc2nc(Nc3ccc4c(c3)OCCO4)nc(N)c2cc1OC.Cl,13%
14,O=C(O)C(F)(F)F.O=S(=O)(NCCN1CCCC1)c1ccc(-c2cccc(CNCCc3cccs3)c2)cc1,41%
15,O=C(Nc1ccc(F)c([N+](=O)[O-])c1)Nc1cc(C(F)(F)F)ccc1Cl,5%
16,CCc1cc(C(=O)c2cccc(C)c2)c(NC(=O)CN2CCN(C(=O)c3ccco3)CC2)s1,0%
17,O=c1[nH]c2c(cc1CNC1CCCCC1)c(-c1ccc(F)cc1)nn2-c1ccccc1,8%
18,Cc1cc(OCCCN2CCC(NS(=O)(=O)c3ccc(Cl)c(Cl)c3)C2)c2ccccc2n1 (stereo not given),28%
19,CCCCN(CCCC)CCOc1cc2c(cc1OC)CCN2C(=O)/C=C/c1ccccc1Cl.Cl,13%
20,c1cncc(Oc2ccc(Nc3ccnc4cc(-c5cccc(CN6CCCCC6)c5)ccc34)cc2)c1,33%

row,Compound,Inhibition
1,Cc1cc(N[C@@H](CC(C)C)C(=O)NCCOc2ccccc2)nc(Nc2ccccc2)n1.O=C(O)C(F)(F)F,9%
2,CC(C)C1c2ccc(O)cc2CC2C(=O)N(C3CCCCC3)C(=O)N21 (stereo not given),2%
3,Cc1noc(C)c1-c1ccc2c(Nc3ccccc3C(C)(C)C)c(C(=O)NCc3ccc(OC(C)C)cc3)cnc2c1.Cl,0%
4,Cc1ccccc1CNc1noc(-c2c(-c3ccccc3)noc2C)n1,0%
5,COc1ccc(CNC2Cc3ccccc3C2)cc1-c1cccc(S(=O)(=O)NCCN2CCCC2)c1.O=C(O)C(F)(F)F,48%
6,O=C(C=Cc1ccc(Cl)c(Cl)c1)NCCCCCN1CCCC(CCCNS(=O)(=O)c2cccc3cccnc23)C1 (stereo not given),37%
7,COc1ccc(-c2ccc(NC(=O)c3cccc(C#N)c3)cc2)cc1CN1CCNCC1.O=C(O)C(F)(F)F,30%
8,Cc1cc(C)c(NC(=O)NC2CCN(CCCCCNC(=O)/C=C/c3ccc(Cl)c(Cl)c3)CC2)c(C)c1,30%
9,O=C(NC1CCN(Cc2ccccc2)CC1)c1cc(C(=O)NC2CCN(Cc3ccccc3)CC2)cc(C(=O)NC2CCN(Cc3ccccc3)CC2)c1,13%
10,CC(C)CC(=O)N1CCNC[C@@H]1C(=O)NCCSCc1c(F)cccc1Cl.O=C(O)C(F)(F)F,1%
11,COc1ccc(CNCCCCCCNCc2ccc(OC)c3ccccc23)c2ccccc12.Cl,100%
12,CCOCCCn1c(=N)c(C(=O)NC(C)c2ccccc2)cc2c(=O)n3cccc(C)c3nc21 (stereo not given),24%
13,c1csc(-c2nc(N3CCCC3)ncc2-c2ccsc2)n1,1%
14,O=C(O)C(F)(F)F.c1ccc(-n2ncc(CNCc3ccc(-c4ccc(-c5nc6ccccc6[nH]5)s4)cc3)n2)cc1,27%
15,COc1cc(OC)cc(C(=O)N2CCOC(CCN3CCC(c4ccccc4)CC3)(c3ccc(Cl)c(Cl)c3)C2)c1 (stereo not given),13%
16,Cl.N=C(N)NN=Cc1c2ccccc2c(Cl)c2ccc(Cl)cc12,97%
17,Cc1cc(CNC(=O)c2ccc(-c3ccc(-c4nc5cc(C(F)(F)F)ccc5[nH]4)s3)cc2)on1,15%
18,CCOC(=O)CC[C@@H](NC(=O)c1ccc(NCc2ccc3ccc4nc(C)[nH]c(=O)c4c3c2)cc1F)C(=O)N[C@@H](Cc1c[nH]c2ccccc12)C(=O)OCC,45%
19,Cc1cc(O)c(-c2ccc(Oc3ccc(F)cc3)cc2)c(C)n1,0%
20,COc1ccc(-c2nc(NC(=O)COc3ccc(C(C)=O)cc3)sc2C)cc1,0%
